# NPR1 antag: Natriuretic polypeptide receptor (hNpr1) antagonism - Primary qHTS; Atrial natriuretic peptide receptor 1 (Homo sapiens), P16066; HEK293 hNpr1 GloSensor cGMP, ANP-stimulated luminescence; Potency, µM (series often up to 46.3 µM), without a hit: at the top dose activity change, negative = inhibition, usual class: inhibitors; 1.6% of 76,000 active; AID 1347048, 2019; calls by dose curve; further: nearly all actives have a fitted effect of over 60% in size
# Target sequence (P16066 whole entry, looked up): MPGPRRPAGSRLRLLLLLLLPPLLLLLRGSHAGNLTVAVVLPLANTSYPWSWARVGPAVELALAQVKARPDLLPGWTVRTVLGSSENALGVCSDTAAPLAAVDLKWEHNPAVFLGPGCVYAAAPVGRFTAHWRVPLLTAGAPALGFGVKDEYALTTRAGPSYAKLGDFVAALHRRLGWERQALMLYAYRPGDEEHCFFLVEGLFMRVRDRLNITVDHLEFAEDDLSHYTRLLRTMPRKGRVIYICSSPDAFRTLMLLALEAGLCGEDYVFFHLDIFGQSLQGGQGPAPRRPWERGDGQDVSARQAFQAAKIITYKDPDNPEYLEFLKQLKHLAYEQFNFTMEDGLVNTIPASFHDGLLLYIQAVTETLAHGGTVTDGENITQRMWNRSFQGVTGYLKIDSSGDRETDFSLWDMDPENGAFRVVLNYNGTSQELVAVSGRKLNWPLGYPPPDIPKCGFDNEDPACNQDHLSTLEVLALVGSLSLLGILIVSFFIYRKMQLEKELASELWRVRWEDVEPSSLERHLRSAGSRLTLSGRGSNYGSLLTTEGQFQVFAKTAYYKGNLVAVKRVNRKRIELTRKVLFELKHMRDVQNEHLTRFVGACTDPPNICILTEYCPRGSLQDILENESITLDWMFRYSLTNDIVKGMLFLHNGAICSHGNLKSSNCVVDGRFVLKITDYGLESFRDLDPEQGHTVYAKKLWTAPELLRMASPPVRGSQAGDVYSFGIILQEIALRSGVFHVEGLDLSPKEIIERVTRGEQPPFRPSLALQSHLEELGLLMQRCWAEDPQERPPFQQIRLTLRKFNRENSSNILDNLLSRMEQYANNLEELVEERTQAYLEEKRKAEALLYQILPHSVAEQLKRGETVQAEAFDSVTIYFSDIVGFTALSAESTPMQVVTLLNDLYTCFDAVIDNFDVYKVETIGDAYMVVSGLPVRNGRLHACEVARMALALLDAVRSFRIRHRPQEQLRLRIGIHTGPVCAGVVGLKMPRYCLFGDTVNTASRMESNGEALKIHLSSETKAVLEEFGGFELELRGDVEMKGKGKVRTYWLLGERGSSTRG
#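 HEK293 cells stably expressing human Npr1 and cGMP GloSensor pGS-40F, loaded 2 h with 2% GloSensor reagent, given compound 30 min at room temperature. Luminescence read before and 20 min after 0.1 nM hNppA.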
# 3T3 cytotox: Cytotoxic Profiling in NIH 3T3 Cell Line of Diverse Libraries Using Quantitative High-Throughput Screening | NIH 3T3 viability, CellTiter-Glo ATP luminescence, 48-72 h | Potency, µM (series often up to 96.7 µM), for inactives: at the top dose activity change, negative = cytotoxicity, hits mostly inhibitors | 4.3% of 94,000 active | AID 1345082, 2018; further: nearly all actives have a fitted effect of over 55% in size
#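 Mouse fibroblast NIH 3T3 cells, 400 per well, received compound via pintool and were incubated for 48 or 72 hr prior to CellTiter-Glo ATP luminescence measurement.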
# HEK293 tox: Cytotoxic Profiling in HEK 293 Cell Line of Diverse Libraries Using Quantitative High-Throughput Screening; 6.6% of 94,000 active; AID 1345083, 2018; Potency, µM (highest dose often 115 µM), for the others: at the highest dose activity change, negative = cytotoxicity, actives largely listed as inhibitors; HEK 293 viability, ATP luminescence (CellTiter-Glo), 48-72 h; further: nearly all actives have a fitted effect of over 60% in size
#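 Cells seeded first (HEK 293, 250 cells/well), then compound added by pintool. Incubation ran 48 or 72 hr at 37 degree Celsius. CellTiter-Glo was added and luminescence imaged after 10 min at room temperature.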
# FLuc inh: Firefly luciferase inhibition profiling of diverse chemical library using quantitative high-throughput screening. Luciferin 4-monooxygenase (Photinus pyralis), P08659. purified P. pyralis luciferase, luminescence, biochemical. Potency, µM (doses to about 115 µM), most hits filed as inhibitors. 2.5% of 76,000 active. AID 1347043, 2019; further: nearly all actives have a fitted effect of over 65% in size
#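 Purified P. pyralis luciferase (10nM final) in 50mM Tris acetate pH 7.5, 10mM Mg acetate, 0.01% Tween-20, 0.05% BSA with 10uM D-luciferin and 10uM ATP. Compounds titrated qHTS. Luminescence imaged on CCD.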
# Numbers without * were called inactive; i = inactive; ? = inconclusive; . = no result shown; [ ] = remark or other dose. Rows were chosen to be rich in hits. Some 11% of all compounds tested hit in one or more screens of this group. Unless noted, the call rests on the fitted dose curve; in most records, active means well fitted curve in the direction sought with a large enough effect; inconclusive means small, poorly fitted or top-dose-only effect, or another doubt; inactive means no such curve, though single readings can be large; an effect the other way counts as inactive or inconclusive. On the % scale 0 is the no-effect control and ±100 the full control effect; potency means the concentration at half of the fitted maximal effect.
SMILES,NPR1 antag,3T3 cytotox,HEK293 tox,FLuc inh
O=C(c1cccnc1N1CC2CC(C1)[C@H]1CCCC(=O)N1C2)N1CC=C(c2ccccc2)CC1 (some centres undefined),-10%,-22%,-24%,i
Cc1oc2c(c1C(=O)N(C)C)CN(C(=O)CCc1ccccc1)CC2,-1%,-12%,-5%,i
O=c1cc(-c2cccnc2)oc2c(-c3cccc(F)c3)nccc12,0%[70.6 µM],?,-11%[172 µM],i
COc1cccc(N2CCN(C(=O)C3CCCN(c4cnc5nccnc5c4)C3)CC2)c1 (centres undefined),?,?,40µM*,i
CC(C)(C)c1ccc(-c2cc(C[C@H]3CNCC[C@H]3CC(=O)NC3CCCCC3)no2)cc1,-12%,20µM*,13µM*,i
Cn1ncc2c(C(=O)NCc3ccc(F)c(F)c3)cc(-c3cccc(F)c3)nc21,.,?,40µM*,.
O=C(COc1cccnc1)N[C@H]1CCOC[C@H]1C1CCOCC1,0%,-13%,-4%,i
CCCC(O)CN1CCC(=O)N(Cc2ccccc2)Cc2cc(F)ccc21 (centres undefined),.,?,79µM*,.
CN1CCCCCC(O)c2cc(C(=O)N3CCN(Cc4ccccc4)CC3)ccc21 (centres undefined),-24%,?,56µM*,i
COc1ccc(C(=O)N2C[C@@H]3CCCN4CCC[C@@H]([C@H]34)[C@H]2CCCC(=O)NCc2ccccc2)cc1,0%,-12%,-10%,i
O=C(CCCc1cn[nH]c1)N1CCCC(CCc2c(F)cccc2F)C1 (centres undefined),-21%,?,50µM*,i
O=C1NC2(CCN(CC3CCCCC3)C2)Oc2ccccc21 (centres undefined),6%[70.6 µM],?,63µM*,i
COCC(=O)NC[C@@H]1C=C(C)[C@H](Cc2nc3ccc(C(=O)OC)cc3[nH]2)C[C@H]1C(C)C,-10%[70.6 µM],100µM*,63µM*,i
COc1ccc(CN2C[C@H](O)C[C@H]2c2nc(-c3cccc(C)c3)no2)c2ccccc12,-27%[70.6 µM],79µM*,100µM*,20µM*
CC1(C(=O)NC2CC2)CCCc2cnc(Nc3ccccc3)nc21 (centres undefined),1%[70.6 µM],-26%[138 µM],?,i
CCCCNC(=O)CC(c1cccc(OC)c1OC)c1c[nH]c2ccccc12 (centres undefined),-19%,?,?,i
Cc1ccc(C(=O)NC[C@H]2O[C@@H](CC(=O)NC3CC3)[C@H](O)[C@@H]2O)cc1,4%[70.6 µM],-41%[174 µM],2%[172 µM],i
CC(C)CN1C(=O)COC[C@@H]1[C@H](O)c1ccc(NC(=O)c2ccc(F)cc2)cc1,-17%[70.6 µM],-22%[138 µM],-20%[172 µM],?
Cc1ccc(-c2noc([C@@H]3C[C@@H](O)CN3Cc3ncc[nH]3)n2)cc1F,-10%[70.6 µM],?,?,25µM*
CCNC(=O)N1Cc2[nH]cnc2C[C@H]1c1nc(-c2ccc(OC(F)(F)F)cc2)no1,2%[70.6 µM],?,?,?
CCC(=O)NCCC1CCN(C(=O)Nc2ccccc2F)CC1,-1%,0%,0%,i
COc1ncccc1CN1CCCn2nc(C)c(-c3ccccc3C(C)C)c21,-24%[70.6 µM],45µM*,50µM*,i
COC(=O)c1ccccc1NC(=O)N1CCC[C@@H](O)[C@H](NC(=O)c2ccc(OCc3c(C)noc3C)cc2)C1,-4%,40µM*,?,i
Cc1noc(C)c1-c1cnc(NC(=O)c2ccc(Cl)cc2)c2c1CCO2,2%[70.6 µM],89µM*,-24%[172 µM],i
O=C1Nc2ccc(-c3ccc(Cl)cc3)cc2C(=O)N2CCN(C(=O)c3cccnc3)C[C@H]12,2%,?,45µM*,i
COc1ccc2[nH]c(CN3CCC(CCC(=O)NCc4ccc(F)cc4)CC3)c(C)c2c1,0%,?,28µM*,i
COc1ccccc1-c1[nH]nc2ncc(CNc3ccccn3)nc12,-8%[70.6 µM],?,?,i
c1ccc(Oc2cc3c(cn2)NCCN(CC2CCOCC2)C3)cc1,0%[70.6 µM],-21%[138 µM],?,i
CCOc1ccc(C(=O)NCCn2cccc2-c2nc(-c3ccccc3)no2)cc1OCC,-3%,-11%,?,i
OCCc1ccc(Nc2cnc3ccc(-c4cccc(CO)c4)nn23)cc1,-3%[70.6 µM],?,?,?
